PMC7819943, “Rice protein-binding microarrays: a tool to detect cis-acting elements near promoter regions in rice”
The full ranking holds about 39,000 sequences; the median of “fluorescence intensity (a.u.)” is about 4,300, and the highest 2% start at about 39,000. What follows is part of a selection rich in the highest values, with near analogues and random picks from the rest.

Target: T1, OsSMF1 (Oryza sativa, UniProt Q6ZLB0 1-436)
T1 sequence: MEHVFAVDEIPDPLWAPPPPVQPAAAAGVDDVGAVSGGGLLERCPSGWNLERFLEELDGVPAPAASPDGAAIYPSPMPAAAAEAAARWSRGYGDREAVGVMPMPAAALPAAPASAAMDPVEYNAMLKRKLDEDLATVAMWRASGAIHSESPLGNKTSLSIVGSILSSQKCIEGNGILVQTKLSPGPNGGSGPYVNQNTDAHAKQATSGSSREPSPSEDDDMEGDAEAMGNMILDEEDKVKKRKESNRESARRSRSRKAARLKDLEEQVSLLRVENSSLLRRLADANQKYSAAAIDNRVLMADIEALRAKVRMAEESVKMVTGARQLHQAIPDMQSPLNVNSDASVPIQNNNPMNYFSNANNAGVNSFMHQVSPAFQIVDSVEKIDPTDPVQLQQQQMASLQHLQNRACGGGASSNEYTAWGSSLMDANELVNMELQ
Assay: protein-binding microarray (RPBM); PBS, 2% BSA, 51.3 ng/ul salmon testes DNA, 50 uM zinc acetate, 200 nM TF, 25 C, 1 h; high values mean tight binding
Conditions: protein: recombinant; tags: N-terminal polyhistidine and DsRed monomer fusion (pET32a); chain copies: 2; label: CyDye5-dUTP incorporated in the synthesized complementary strand; 3' TTTTT single-stranded linker to array surface; dsDNA, one strand shown
How it was run: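 An Axon 4000B scanner gave the binding signal as per-feature fluorescence intensity in arbitrary units. This followed washing of a custom Agilent array that had been incubated for 1 h at 25 °C with 200 nM protein in PBS, 2% BSA, salmon testes DNA and 50 µM zinc acetate. The proteins were transcription factors fused at the N-terminus to polyhistidine and DsRed, expressed in E. coli BL21-CodonPlus and purified on Ni–NTA.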

Q: With “TCTTTTGGTTTACAACACTTTGTATGCTAGCATTATTTTGCGGAGTCACCTAGTGCAG” as the sequence, how does the binding signal read?
A: 3420 fluorescence intensity (a.u.)

Q: With “GCCGCCGCCGCCGCCGCCGCTGACGAGGAGCAGAAGGTGGCGGAGTCACCTAGTGCAG” as the sequence, how does the binding signal read?
A: 4310 fluorescence intensity (a.u.)

Q: “AGTAGGGAAAGTTACAACGCAGCCTAACGTGGGATAGCGGCGGAGTCACCTAGTGCAG” was tested. Which binding signal did it give?
A: 3980 fluorescence intensity (a.u.)

Q: “CGTCGCCTCGCCTCGTCACGGCCGCCTCCGCCATCGCCTCCGGAGTCACCTAGTGCAG” was tested. Which binding signal did it give?
A: 6060 fluorescence intensity (a.u.)

Q: Which binding signal does the source give for “TTTCAGAGTTTGAAGTTGGAAATCAACCTTGTTGTTCTCTCGGAGTCACCTAGTGCAG” here?
A: 63100 fluorescence intensity (a.u.)

Q: Which binding signal does the source give for “AAAGGCCACGCCTTTGCCTCGTCAGTTATCTCTTCGTTTCCGGAGTCACCTAGTGCAG” here?
A: 5220 fluorescence intensity (a.u.)

Q: “GCACCGGTTTTGATAGTTGAGGGACTTGTTGTATCTGGTTCGGAGTCACCTAGTGCAG” was tested. Which binding signal did it give?
A: 29200 fluorescence intensity (a.u.)

Q: For “GGGCACTCGAACCATCTAGTGCAGACGTGGTAACTGGCGCCGGAGTCACCTAGTGCAG”, which binding signal is on record?
A: 5510 fluorescence intensity (a.u.)

Q: How did the binding signal turn out when “AGAAGTATTTCTGCGTCATTGTTGGAAATTATATTTCTAGCGGAGTCACCTAGTGCAG” was run?
A: 3650 fluorescence intensity (a.u.)

Q: With “AAAAGCAAAAGCAAAAGAAACACGTCCTTATTCCTCTCTCCGGAGTCACCTAGTGCAG” as the sequence, how does the binding signal read?
A: 3910 fluorescence intensity (a.u.)

Q: For “TCAGATAGCCACCATGACATGTATCAGTACATGCAGTGATCGGAGTCACCTAGTGCAG”, which binding signal is on record?
A: 4480 fluorescence intensity (a.u.)

Q: How did the binding signal turn out when “CAATAAACCGGTGGTTGGACCGGTCCAACCAATAAACCAGCGGAGTCACCTAGTGCAG” was run?
A: 43900 fluorescence intensity (a.u.)

Q: With “AGACAAATAATTCCCTTTGCCATGCCTGTCAGTTAGGGAACGGAGTCACCTAGTGCAG” as the sequence, how does the binding signal read?
A: 3500 fluorescence intensity (a.u.)

Q: With “AACTACACACAAAGCCGAGCCAAAGTCTCTAGGTCAAAGTCGGAGTCACCTAGTGCAG” as the sequence, how does the binding signal read?
A: 20600 fluorescence intensity (a.u.)

Q: “ACAAACTTTGTATACGTGTATAAAATATTGATATATGTACCGGAGTCACCTAGTGCAG” was tested. Which binding signal did it give?
A: 4410 fluorescence intensity (a.u.)

Q: For “ATTTGCGCTGATATATTATCTAACGTGACACGATTAATCCCGGAGTCACCTAGTGCAG”, which binding signal is on record?
A: 6030 fluorescence intensity (a.u.)

Q: With “TGTGATTGTATTGGTTACTAGAGTAGTATTTAGTAGAGATCGGAGTCACCTAGTGCAG” as the sequence, how does the binding signal read?
A: 42200 fluorescence intensity (a.u.)

Q: Which binding signal does the source give for “TTGGCGTGACTAGGCGCAATTTCTGCAAATTGGAGCTCGGCGGAGTCACCTAGTGCAG” here?
A: 7820 fluorescence intensity (a.u.)

Q: For “GCGTGGAGTGGAGAGTGGAGAGGCATGGGAGGCATGGCAGCGGAGTCACCTAGTGCAG”, which binding signal is on record?
A: 42900 fluorescence intensity (a.u.)

Q: How did the binding signal turn out when “CCTAAATAAGCTAGCAAAATAGCCAATGCCAGCCAATATTCGGAGTCACCTAGTGCAG” was run?
A: 28300 fluorescence intensity (a.u.)

Q: Which binding signal does the source give for “TTAGCTAGACTACAGCTCTAGTAGAGCTGTAGAGGTAGAGCGGAGTCACCTAGTGCAG” here?
A: 44000 fluorescence intensity (a.u.)

Q: With “AGAGGGTGGAGGAGCTGACTAGATTGCACTAGGTCTCGATCGGAGTCACCTAGTGCAG” as the sequence, how does the binding signal read?
A: 42000 fluorescence intensity (a.u.)

Q: How did the binding signal turn out when “GGCTTCGGCCAGCTAGCCGCCACGTCTCCGCCGGTTTTAACGGAGTCACCTAGTGCAG” was run?
A: 8270 fluorescence intensity (a.u.)

Q: Which binding signal does the source give for “CGCGCGTCTCGACTCCGTCCCAATCGATCGATCGATCGCGCGGAGTCACCTAGTGCAG” here?
A: 12800 fluorescence intensity (a.u.)

Q: With “CGCTCGACTTCTCTTCTCTCATACACGTGTCATTAAATTTCGGAGTCACCTAGTGCAG” as the sequence, how does the binding signal read?
A: 8480 fluorescence intensity (a.u.)
